# Experimental data as given in paper PMC7862700, “An all-to-all approach to the identification of sequence-specific readers for epigenetic DNA modifications on cytosine”.
# Tests used:
# Assay in all cases: DAPPL (digital affinity profiling via proximity ligation, sequencing); 10 mM Tris-HCl pH 7.5, 50 mM NaCl, 1 mM DTT, 4% glycerol, room temperature, 30 min; GST-TFs on glutathione beads, 16-mer random dsDNA library, 0.1% formaldehyde crosslink after washing; high values mean tight binding
# FEV = molecular target: T1, FEV (Homo sapiens, UniProt Q99581 1-238); conditions: protein: recombinant; tags: N-terminal GST; dsDNA, one strand shown
# T1 sequence: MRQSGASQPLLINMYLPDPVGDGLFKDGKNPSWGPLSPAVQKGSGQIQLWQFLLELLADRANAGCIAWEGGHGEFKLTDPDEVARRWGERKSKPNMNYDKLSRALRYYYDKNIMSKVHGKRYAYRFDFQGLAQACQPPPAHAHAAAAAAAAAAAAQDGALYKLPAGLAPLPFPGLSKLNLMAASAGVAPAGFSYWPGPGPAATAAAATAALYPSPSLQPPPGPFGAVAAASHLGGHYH
# Method in brief: (§1)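 Each value of binding signal is a hexamer's read frequency for a factor divided by the same hexamer's frequency in the tag-only sample. Barcoded, bead-captured GST fusions of human transcription factors made in yeast were pooled with that sample and incubated with 200 nmole of a random double-stranded 16-mer DNA library in Tris/NaCl/DTT/glycerol buffer at room temperature for 30 min. Washing, 0.1% formaldehyde crosslinking, proximity ligation, PCR and Illumina NextSeq500 sequencing followed.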
# ETV5 = ETV5 (Homo sapiens, UniProt P41161 1-510); conditions: protein: recombinant; tags: N-terminal GST; dsDNA, one strand shown
# Method in brief: as §1
# HSF1 = HSF1 (Homo sapiens, UniProt Q00613 1-529); conditions: protein: recombinant; tags: N-terminal GST; chain copies: 3; dsDNA, one strand shown
# Method in brief: as §1
# SPIC = molecular target: T2, SPIC (Homo sapiens, UniProt Q8N5J4 1-248); conditions: protein: recombinant; tags: N-terminal GST; dsDNA, one strand shown
# T2 sequence: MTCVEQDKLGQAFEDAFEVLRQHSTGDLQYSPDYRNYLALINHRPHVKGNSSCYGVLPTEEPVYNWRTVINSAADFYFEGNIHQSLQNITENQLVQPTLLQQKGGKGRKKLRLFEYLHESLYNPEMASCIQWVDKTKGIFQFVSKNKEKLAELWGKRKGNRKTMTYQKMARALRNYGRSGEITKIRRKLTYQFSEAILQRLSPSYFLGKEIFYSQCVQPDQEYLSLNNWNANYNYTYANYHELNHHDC
# Method in brief: as §1
# ELF4 = ELF4 (Homo sapiens, UniProt Q99607 1-663); conditions: protein: recombinant; tags: N-terminal GST; dsDNA, one strand shown
# Method in brief: as §1
# ELK4 = molecular target: T3, ELK4 (Homo sapiens, UniProt P28324-2 1-405); conditions: protein: recombinant; tags: N-terminal GST; dsDNA, one strand shown
# T3 sequence: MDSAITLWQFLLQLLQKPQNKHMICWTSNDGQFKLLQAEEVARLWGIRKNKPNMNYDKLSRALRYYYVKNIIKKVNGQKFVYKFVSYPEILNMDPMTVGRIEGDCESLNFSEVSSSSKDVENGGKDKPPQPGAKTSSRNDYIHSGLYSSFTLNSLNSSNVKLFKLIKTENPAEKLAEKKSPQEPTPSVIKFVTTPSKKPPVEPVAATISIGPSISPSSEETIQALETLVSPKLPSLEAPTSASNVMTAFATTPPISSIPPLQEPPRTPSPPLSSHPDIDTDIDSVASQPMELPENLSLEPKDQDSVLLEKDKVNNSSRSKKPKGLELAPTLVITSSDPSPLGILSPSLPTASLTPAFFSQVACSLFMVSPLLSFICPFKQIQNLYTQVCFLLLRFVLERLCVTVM
# Method in brief: as §1
# ETV2 = molecular target: T4, ETV2 (Homo sapiens, UniProt O00321 1-342); conditions: protein: recombinant; tags: N-terminal GST; dsDNA, one strand shown
# T4 sequence: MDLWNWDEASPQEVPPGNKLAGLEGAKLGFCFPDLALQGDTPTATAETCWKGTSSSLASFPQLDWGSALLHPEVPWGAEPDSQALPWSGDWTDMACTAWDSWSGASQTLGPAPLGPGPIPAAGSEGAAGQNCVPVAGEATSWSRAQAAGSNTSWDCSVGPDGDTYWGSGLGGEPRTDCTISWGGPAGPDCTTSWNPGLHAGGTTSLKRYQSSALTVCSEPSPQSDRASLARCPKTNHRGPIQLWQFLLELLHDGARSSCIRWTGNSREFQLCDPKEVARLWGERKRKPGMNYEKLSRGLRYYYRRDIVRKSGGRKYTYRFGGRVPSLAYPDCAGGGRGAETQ
# Method in brief: as §1
# ELF3 = molecular target: T5, ELF3 (Homo sapiens, UniProt P78545 1-371); conditions: protein: recombinant; tags: N-terminal GST; dsDNA, one strand shown
# T5 sequence: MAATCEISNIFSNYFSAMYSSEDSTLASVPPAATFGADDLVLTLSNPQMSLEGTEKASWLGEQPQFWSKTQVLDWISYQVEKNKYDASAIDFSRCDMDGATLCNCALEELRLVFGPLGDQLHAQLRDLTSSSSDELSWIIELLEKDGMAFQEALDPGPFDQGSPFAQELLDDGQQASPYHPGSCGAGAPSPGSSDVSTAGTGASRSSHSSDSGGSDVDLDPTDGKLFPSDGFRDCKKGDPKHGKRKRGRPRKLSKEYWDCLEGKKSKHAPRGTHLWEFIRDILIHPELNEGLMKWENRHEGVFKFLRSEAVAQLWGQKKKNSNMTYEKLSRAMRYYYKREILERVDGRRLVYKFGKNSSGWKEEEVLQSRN
# Method in brief: as §1
# CRX = CRX (Homo sapiens, UniProt O43186 1-299); conditions: protein: recombinant; tags: N-terminal GST; dsDNA, one strand shown
# Method in brief: as §1
# ETV1 = ETV1 (Homo sapiens, UniProt P50549 1-477); conditions: protein: recombinant; tags: N-terminal GST; dsDNA, one strand shown
# Method in brief: as §1
# ERF = molecular target: T6, ERF (Homo sapiens, UniProt P50548 1-548); conditions: protein: recombinant; tags: N-terminal GST; dsDNA, one strand shown
# T6 sequence: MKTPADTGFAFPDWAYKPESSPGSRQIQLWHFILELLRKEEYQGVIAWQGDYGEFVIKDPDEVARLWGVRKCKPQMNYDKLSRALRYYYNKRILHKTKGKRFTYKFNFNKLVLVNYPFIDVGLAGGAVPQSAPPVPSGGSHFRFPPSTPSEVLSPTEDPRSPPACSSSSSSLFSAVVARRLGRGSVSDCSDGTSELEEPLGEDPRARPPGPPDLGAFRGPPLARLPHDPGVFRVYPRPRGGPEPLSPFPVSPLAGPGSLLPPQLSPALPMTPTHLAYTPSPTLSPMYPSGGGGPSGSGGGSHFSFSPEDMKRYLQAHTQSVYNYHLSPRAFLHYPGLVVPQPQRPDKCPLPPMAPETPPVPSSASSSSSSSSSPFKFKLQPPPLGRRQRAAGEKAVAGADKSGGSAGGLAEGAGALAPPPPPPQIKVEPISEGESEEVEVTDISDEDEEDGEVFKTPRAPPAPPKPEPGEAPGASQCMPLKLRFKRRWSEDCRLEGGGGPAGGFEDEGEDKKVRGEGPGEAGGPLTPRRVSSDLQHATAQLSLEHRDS
# Method in brief: as §1
# ETV3L = molecular target: T7, ETV3L (Homo sapiens, UniProt Q6ZN32 1-361); conditions: protein: recombinant; tags: N-terminal GST; dsDNA, one strand shown
# T7 sequence: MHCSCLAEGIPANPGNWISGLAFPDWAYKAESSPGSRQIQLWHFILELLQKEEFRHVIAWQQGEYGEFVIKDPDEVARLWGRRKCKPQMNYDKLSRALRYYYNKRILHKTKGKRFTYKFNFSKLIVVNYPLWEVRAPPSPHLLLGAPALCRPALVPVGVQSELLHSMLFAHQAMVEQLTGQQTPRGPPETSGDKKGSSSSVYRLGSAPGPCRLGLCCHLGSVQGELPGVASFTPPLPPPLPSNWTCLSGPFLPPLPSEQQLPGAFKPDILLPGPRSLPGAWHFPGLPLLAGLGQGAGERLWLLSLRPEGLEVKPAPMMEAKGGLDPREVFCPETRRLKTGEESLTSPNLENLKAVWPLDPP
# Method in brief: as §1
# ETS2 = molecular target: T8, ETS2 (Homo sapiens, UniProt P15036 1-469); conditions: protein: recombinant; tags: N-terminal GST; dsDNA, one strand shown
# T8 sequence: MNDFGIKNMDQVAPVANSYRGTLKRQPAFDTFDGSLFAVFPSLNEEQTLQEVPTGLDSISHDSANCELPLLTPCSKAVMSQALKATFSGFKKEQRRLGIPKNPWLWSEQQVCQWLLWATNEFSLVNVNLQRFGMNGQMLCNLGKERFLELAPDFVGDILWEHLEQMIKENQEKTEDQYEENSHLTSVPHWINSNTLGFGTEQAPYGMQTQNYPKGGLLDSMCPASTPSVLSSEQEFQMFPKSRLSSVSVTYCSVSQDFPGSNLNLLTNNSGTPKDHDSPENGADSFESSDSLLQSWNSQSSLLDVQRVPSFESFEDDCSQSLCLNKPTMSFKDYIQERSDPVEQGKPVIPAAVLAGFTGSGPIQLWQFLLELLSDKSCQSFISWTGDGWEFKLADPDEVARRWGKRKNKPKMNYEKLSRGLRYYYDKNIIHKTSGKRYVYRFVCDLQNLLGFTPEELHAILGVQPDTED
# Method in brief: as §1
# SPDEF = molecular target: T9, SPDEF (Homo sapiens, UniProt O95238 1-335); conditions: protein: recombinant; tags: N-terminal GST; dsDNA, one strand shown
# T9 sequence: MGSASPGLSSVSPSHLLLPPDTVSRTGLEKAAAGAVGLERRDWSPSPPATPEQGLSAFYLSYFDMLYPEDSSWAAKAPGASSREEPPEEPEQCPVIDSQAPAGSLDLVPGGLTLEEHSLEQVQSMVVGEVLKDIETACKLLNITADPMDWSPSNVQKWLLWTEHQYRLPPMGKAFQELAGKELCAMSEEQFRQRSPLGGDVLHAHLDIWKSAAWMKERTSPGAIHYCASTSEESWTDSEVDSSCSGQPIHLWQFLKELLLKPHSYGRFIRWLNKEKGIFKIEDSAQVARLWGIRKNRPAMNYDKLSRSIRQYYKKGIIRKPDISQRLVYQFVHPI
# Method in brief: as §1
# ETV7 = molecular target: T10, ETV7 (Homo sapiens, UniProt Q9Y603 1-341); conditions: protein: recombinant; tags: N-terminal GST; dsDNA, one strand shown
# T10 sequence: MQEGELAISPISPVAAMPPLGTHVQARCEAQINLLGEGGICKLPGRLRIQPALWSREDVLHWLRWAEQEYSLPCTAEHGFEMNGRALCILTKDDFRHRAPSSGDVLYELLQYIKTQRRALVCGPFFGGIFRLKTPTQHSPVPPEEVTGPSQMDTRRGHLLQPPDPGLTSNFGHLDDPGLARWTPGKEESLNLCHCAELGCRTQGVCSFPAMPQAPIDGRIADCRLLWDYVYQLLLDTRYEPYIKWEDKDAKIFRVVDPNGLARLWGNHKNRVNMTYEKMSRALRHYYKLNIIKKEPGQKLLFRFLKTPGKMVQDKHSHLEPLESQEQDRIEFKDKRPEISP
# Method in brief: as §1
# ELF5 = molecular target: T11, ELF5 (Homo sapiens, UniProt Q9UKW6-2 1-255); conditions: protein: recombinant; tags: N-terminal GST; dsDNA, one strand shown
# T11 sequence: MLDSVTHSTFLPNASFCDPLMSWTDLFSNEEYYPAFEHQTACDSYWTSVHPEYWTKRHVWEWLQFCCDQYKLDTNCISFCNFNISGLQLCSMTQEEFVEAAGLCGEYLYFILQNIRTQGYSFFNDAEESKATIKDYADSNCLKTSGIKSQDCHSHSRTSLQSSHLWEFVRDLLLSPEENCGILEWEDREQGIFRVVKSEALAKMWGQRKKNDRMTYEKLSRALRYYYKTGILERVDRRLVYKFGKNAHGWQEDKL
# Method in brief: as §1
# ETV3 = molecular target: T12, ETV3 (Homo sapiens, UniProt P41162-2 1-143); conditions: protein: recombinant; tags: N-terminal GST; dsDNA, one strand shown
# T12 sequence: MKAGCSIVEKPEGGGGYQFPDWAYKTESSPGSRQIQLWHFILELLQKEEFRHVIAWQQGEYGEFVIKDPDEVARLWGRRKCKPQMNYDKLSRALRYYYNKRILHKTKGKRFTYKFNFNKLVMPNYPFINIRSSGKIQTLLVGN
# Method in brief: as §1
# ETV6 = ETV6 (Homo sapiens, UniProt P41212 1-452); conditions: protein: recombinant; tags: N-terminal GST; dsDNA, one strand shown
# Method in brief: as §1
# Chain of CRX (O43186 whole entry): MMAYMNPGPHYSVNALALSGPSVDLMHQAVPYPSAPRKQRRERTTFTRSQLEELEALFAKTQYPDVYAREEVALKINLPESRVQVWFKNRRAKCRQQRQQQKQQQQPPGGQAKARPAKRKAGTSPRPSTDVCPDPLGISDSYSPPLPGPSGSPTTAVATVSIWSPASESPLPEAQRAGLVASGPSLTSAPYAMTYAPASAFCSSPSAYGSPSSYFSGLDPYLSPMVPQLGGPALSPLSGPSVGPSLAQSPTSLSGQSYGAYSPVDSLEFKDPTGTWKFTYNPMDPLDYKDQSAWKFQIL
# Chain of ETV5 (P41161 whole entry): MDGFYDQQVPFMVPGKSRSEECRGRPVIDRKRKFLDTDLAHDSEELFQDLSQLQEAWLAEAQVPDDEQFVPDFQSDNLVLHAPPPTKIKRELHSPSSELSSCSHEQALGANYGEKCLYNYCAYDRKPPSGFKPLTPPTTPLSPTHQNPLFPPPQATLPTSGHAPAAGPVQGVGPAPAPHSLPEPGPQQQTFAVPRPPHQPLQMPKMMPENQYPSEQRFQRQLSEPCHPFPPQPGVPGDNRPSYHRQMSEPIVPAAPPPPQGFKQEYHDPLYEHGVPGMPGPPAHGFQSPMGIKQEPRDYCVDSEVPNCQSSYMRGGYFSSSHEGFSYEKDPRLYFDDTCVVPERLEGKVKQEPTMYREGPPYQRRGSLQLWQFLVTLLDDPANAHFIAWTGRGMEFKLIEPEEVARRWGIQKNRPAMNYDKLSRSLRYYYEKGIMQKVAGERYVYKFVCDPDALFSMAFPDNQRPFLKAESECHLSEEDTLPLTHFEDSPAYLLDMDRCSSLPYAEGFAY
# Chain of ETV1 (P50549 whole entry): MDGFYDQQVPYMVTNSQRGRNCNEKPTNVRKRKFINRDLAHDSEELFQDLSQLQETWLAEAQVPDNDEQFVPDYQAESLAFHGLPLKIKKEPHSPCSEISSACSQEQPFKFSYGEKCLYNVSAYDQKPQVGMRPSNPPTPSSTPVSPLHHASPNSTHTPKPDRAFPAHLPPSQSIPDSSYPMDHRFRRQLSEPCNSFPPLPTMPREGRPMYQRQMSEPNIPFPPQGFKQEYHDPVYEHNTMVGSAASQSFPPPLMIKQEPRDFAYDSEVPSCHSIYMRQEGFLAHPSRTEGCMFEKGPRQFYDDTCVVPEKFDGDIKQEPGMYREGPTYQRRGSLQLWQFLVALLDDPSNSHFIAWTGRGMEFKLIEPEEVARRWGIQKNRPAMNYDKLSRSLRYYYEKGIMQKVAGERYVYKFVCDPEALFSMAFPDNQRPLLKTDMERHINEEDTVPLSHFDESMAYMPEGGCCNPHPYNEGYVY
# Chain of ELF4 (Q99607 whole entry): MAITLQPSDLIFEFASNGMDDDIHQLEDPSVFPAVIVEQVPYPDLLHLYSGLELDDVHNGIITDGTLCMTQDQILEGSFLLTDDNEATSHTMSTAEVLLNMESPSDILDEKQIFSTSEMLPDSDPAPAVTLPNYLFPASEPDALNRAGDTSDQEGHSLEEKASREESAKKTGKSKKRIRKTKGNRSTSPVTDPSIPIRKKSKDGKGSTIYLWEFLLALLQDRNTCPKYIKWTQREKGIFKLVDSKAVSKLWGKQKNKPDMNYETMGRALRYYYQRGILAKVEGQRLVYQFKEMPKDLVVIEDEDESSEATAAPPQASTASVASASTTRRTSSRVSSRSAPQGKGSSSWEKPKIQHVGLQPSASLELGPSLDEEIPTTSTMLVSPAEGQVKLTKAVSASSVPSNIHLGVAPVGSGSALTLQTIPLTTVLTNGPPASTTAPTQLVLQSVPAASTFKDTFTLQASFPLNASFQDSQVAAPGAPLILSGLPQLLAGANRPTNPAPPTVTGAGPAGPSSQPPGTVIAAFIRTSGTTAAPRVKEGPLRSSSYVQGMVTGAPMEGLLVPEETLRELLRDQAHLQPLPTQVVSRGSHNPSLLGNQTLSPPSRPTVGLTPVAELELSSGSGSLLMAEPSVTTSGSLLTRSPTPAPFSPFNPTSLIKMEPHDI
# Chain of HSF1 (Q00613 whole entry): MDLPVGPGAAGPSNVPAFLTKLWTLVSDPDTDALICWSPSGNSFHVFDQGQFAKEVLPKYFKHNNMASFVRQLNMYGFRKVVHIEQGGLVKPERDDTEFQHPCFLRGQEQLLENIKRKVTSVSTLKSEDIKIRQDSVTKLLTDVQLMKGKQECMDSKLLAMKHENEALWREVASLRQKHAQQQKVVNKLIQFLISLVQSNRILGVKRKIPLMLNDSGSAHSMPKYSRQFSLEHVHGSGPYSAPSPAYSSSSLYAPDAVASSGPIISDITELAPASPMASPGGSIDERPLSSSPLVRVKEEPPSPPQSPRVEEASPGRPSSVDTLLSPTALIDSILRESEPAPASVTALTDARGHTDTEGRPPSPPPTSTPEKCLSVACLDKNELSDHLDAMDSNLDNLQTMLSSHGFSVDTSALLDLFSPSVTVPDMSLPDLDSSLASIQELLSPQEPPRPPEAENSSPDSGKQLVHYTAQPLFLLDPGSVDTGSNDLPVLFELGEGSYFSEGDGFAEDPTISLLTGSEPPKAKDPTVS
# Chain of ETV6 (P41212 whole entry): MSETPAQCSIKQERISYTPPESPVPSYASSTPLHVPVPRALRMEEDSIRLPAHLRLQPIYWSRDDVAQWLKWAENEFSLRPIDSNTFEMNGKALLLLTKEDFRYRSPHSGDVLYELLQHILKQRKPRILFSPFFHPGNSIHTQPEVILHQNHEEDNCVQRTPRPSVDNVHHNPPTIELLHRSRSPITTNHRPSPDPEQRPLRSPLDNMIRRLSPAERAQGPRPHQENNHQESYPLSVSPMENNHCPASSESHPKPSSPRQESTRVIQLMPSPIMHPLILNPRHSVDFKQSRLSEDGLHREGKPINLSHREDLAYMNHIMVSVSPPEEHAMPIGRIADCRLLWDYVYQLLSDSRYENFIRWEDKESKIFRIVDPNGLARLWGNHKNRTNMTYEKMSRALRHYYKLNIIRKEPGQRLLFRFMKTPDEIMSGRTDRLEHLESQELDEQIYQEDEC
sequence,measurement,setting,value
ATTACG,binding signal,FEV,"1.16 fold enrichment (6-mer frequency, TF over GST control)"
same,binding signal,ETV5,"1.26 fold enrichment (6-mer frequency, TF over GST control)"
same,binding signal,HSF1,"1.54 fold enrichment (6-mer frequency, TF over GST control)"
same,binding signal,SPIC,"1.02 fold enrichment (6-mer frequency, TF over GST control)"
same,binding signal,ELF4,"1.14 fold enrichment (6-mer frequency, TF over GST control)"
same,binding signal,ELK4,"1.28 fold enrichment (6-mer frequency, TF over GST control)"
same,binding signal,ETV2,"1.17 fold enrichment (6-mer frequency, TF over GST control)"
same,binding signal,ELF3,"1.14 fold enrichment (6-mer frequency, TF over GST control)"
same,binding signal,CRX,"2.19 fold enrichment (6-mer frequency, TF over GST control)"
same,binding signal,ETV1,"1.26 fold enrichment (6-mer frequency, TF over GST control)"
same,binding signal,ERF,"1.15 fold enrichment (6-mer frequency, TF over GST control)"
same,binding signal,ETV3L,"1.15 fold enrichment (6-mer frequency, TF over GST control)"
same,binding signal,ETS2,"1.29 fold enrichment (6-mer frequency, TF over GST control)"
same,binding signal,SPDEF,"1.21 fold enrichment (6-mer frequency, TF over GST control)"
same,binding signal,ETV7,"1.12 fold enrichment (6-mer frequency, TF over GST control)"
same,binding signal,ELF5,"1.12 fold enrichment (6-mer frequency, TF over GST control)"
same,binding signal,ETV3,"1.22 fold enrichment (6-mer frequency, TF over GST control)"
same,binding signal,ETV6,"1.23 fold enrichment (6-mer frequency, TF over GST control)"
